From PubChem BioAssay (NCI) come the findings set out here.

This is part of a sample that, as a whole, favours compounds with a hit. Of some 83,000 tested, about 20% had one in any assay.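 Activity criterion: percent growth below 10, measured after cells in 96-well plates were exposed to a single compound concentration for 48 hours.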 A number with no mark means an inactive call. Active and inactive are the calls of the source.

Among the test systems are SK-MEL-2 melanoma; EKVX NSCLC; SN12C renal; UO-31 renal; TK-10 renal; ACHN renal; CAKI-1 renal; A498 renal; CCRF-CEM leukemia; MOLT-4 leukemia; SR leukemia; RPMI-8226 leukemia; OVCAR-8 ovarian; OVCAR-5 ovarian; OVCAR-4 ovarian; SK-OV-3 ovarian; IGROV1 ovarian; OVCAR-3 ovarian; HS 578T breast; NCI/ADR-RES ovarian.
Common to all, as to experiment: NCI-60 one-dose screen, 48 h (100 = growth as untreated, 0 = no growth, -100 = all killed)
Settings in all cases: 10 µM unless noted

As to `C#Cc1cccc(Nc2nc(Cl)nc3cc(NC(=O)CCl)ccc23)c1`, the growth is -75.9% (active) in the experiment with SK-MEL-2 melanoma; -76.5% (active) in the experiment with EKVX NSCLC; -70.7% (active) in the experiment on SN12C renal; -96% (active) in the experiment on UO-31 renal; -96.3% (active) in the experiment on TK-10 renal; -98% (active) in the experiment on ACHN renal. The growth is -96.9% (active) in the experiment with CAKI-1 renal; 59.6% in the experiment with A498 renal; -17.4% (active) with CCRF-CEM leukemia; -24.9% (active) in the experiment with MOLT-4 leukemia; -39.7% (active) in the experiment on SR leukemia; -47.6% (active) in the experiment with RPMI-8226 leukemia. Besides, the growth in the experiment on OVCAR-8 ovarian was -23.9% (active); in the experiment with OVCAR-5 ovarian, -92% (active); in the experiment with OVCAR-4 ovarian, -66.4% (active); in the experiment with SK-OV-3 ovarian, -18.9% (active); with IGROV1 ovarian it was -59.8% (active); in the experiment with OVCAR-3 ovarian, -88.1% (active). Moreover, the growth with HS 578T breast is -14% (active); in the experiment on NCI/ADR-RES ovarian, -14.4% (active).
In the case of `C=C(C)[C@@H]1CCC[C@]2(C(=O)OC)CC[C@]3(C)[C@@H](CC[C@@H]4[C@@]5(C)CCCNC(C)(C)[C@@H]5CC[C@]43C)[C@@H]12`, the growth is 94% in the experiment on SK-MEL-2 melanoma; 88.2% with EKVX NSCLC; 92.1% in the experiment with SN12C renal; 57.7% in the experiment with UO-31 renal; 90.4% in the experiment on TK-10 renal; 88.2% in the experiment on ACHN renal. The growth with CAKI-1 renal is 73.3%; with A498 renal, 106%; in the experiment with CCRF-CEM leukemia, 84%; in the experiment with MOLT-4 leukemia, 76.9%; in the experiment on SR leukemia, 54.5%; with RPMI-8226 leukemia, 75.7%. For the same molecule, the growth is 89.6% with OVCAR-8 ovarian; 86.4% in the experiment on OVCAR-5 ovarian; 88.1% with OVCAR-4 ovarian; 95.8% in the experiment with SK-OV-3 ovarian; 65.3% in the experiment on IGROV1 ovarian; 74.4% with OVCAR-3 ovarian. In addition, the growth with HS 578T breast was 87.4%; with NCI/ADR-RES ovarian, 98.8%.
Take `Cc1cc(C)n(C(=O)CSc2nc3sc4c(c3c(=O)n2-c2ccccc2)CCCCC4)n1`: the growth was 98.3% in the experiment on SK-MEL-2 melanoma; 97% in the experiment on EKVX NSCLC; 91.9% with SN12C renal; 90.6% in the experiment on UO-31 renal; 101% in the experiment on TK-10 renal; 100% with ACHN renal. Further, the growth in the experiment with CAKI-1 renal was 95.2%; in the experiment on A498 renal it was 99.5%; in the experiment on CCRF-CEM leukemia it was 95.5%; with MOLT-4 leukemia, 95.2%; with SR leukemia, 97.8%; in the experiment on RPMI-8226 leukemia it was 103%. Further, the growth in the experiment on OVCAR-8 ovarian was 100%; in the experiment with OVCAR-5 ovarian it was 105%; in the experiment with OVCAR-4 ovarian it was 94.2%; in the experiment on SK-OV-3 ovarian it was 99%; in the experiment with IGROV1 ovarian it was 107%; with OVCAR-3 ovarian, 104%. In addition, the figures for the growth in the experiment with HS 578T breast and in the experiment on NCI/ADR-RES ovarian were 96.8% and 104%, respectively.
`CCCCCCCCOC(=O)c1c(C)[nH]c(/C=C2\N=C(c3ccc[nH]3)C=C2OC)c1C`: the growth was -70.3% (active) with SK-MEL-2 melanoma; 27.8% in the experiment with EKVX NSCLC; 11.7% in the experiment on SN12C renal; -52.1% (active) in the experiment with UO-31 renal; 9.67% (active) with TK-10 renal; -18.9% (active) with ACHN renal. Also, the growth was -13.2% (active) in the experiment with CAKI-1 renal; -7.97% (active) in the experiment on A498 renal; 17.7% in the experiment with CCRF-CEM leukemia; 4.33% (active) with MOLT-4 leukemia; 14.1% in the experiment with SR leukemia; -21% (active) in the experiment with RPMI-8226 leukemia. For the same molecule, the growth is 4.86% (active) with OVCAR-8 ovarian; 15.2% in the experiment on OVCAR-5 ovarian; 4.99% (active) in the experiment on OVCAR-4 ovarian; 20.8% with SK-OV-3 ovarian; 10.1% with IGROV1 ovarian; -38.6% (active) in the experiment with OVCAR-3 ovarian. Moreover, the growth is -27.8% (active) in the experiment with HS 578T breast and 15.9% in the experiment with NCI/ADR-RES ovarian.
As for `[2H]C([2H])([2H])Oc1ccc(/C=C/C(=O)/C=C(O)/C=C/c2ccc(OC([2H])([2H])[2H])c(OC([2H])([2H])[2H])c2)cc1OC([2H])([2H])[2H]`, the growth in the experiment with SK-MEL-2 melanoma was 86.3%; in the experiment with EKVX NSCLC it was 53.1%; with SN12C renal, 28.3%; in the experiment with UO-31 renal, 11.4%; in the experiment on TK-10 renal, 54.4%; in the experiment on ACHN renal, 40.2%. For the same molecule, the growth in the experiment on CAKI-1 renal is 41.3%; with A498 renal, 116%; with CCRF-CEM leukemia, 22.3%; in the experiment on MOLT-4 leukemia, 60.6%; in the experiment with SR leukemia, 18.6%; with RPMI-8226 leukemia, 6.79% (active). The growth in the experiment with OVCAR-8 ovarian was 21.8%; with OVCAR-5 ovarian, 71.6%; with OVCAR-4 ovarian, 42.2%; in the experiment on SK-OV-3 ovarian, 39%; with IGROV1 ovarian it was 52.9%; with OVCAR-3 ovarian it was 37.2%. Moreover, the growth in the experiment on HS 578T breast is 51.7%; in the experiment with NCI/ADR-RES ovarian, 41.5%.
Regarding `Cn1ncc(CC(=O)O)c1-n1nnc2cc(Cl)ccc2c1=O`, the growth with SK-MEL-2 melanoma is 99.3%; with EKVX NSCLC, 86%; with SN12C renal, 92.5%; with UO-31 renal, 81.1%; in the experiment on TK-10 renal, 90.7%; in the experiment on ACHN renal, 94.3%. In addition, the growth in the experiment with CAKI-1 renal was 87.8%; in the experiment with A498 renal it was 134%; with CCRF-CEM leukemia, 98.1%; in the experiment on MOLT-4 leukemia, 100%; with SR leukemia, 87.6%; in the experiment on RPMI-8226 leukemia it was 106%. The growth in the experiment with OVCAR-8 ovarian was 99.6%; in the experiment with OVCAR-5 ovarian it was 98.1%; with OVCAR-4 ovarian, 94.6%; with SK-OV-3 ovarian, 111%; with IGROV1 ovarian it was 103%; in the experiment on OVCAR-3 ovarian, 114%. The values for the growth in the experiment with HS 578T breast and in the experiment on NCI/ADR-RES ovarian were 91.5% and 101%, respectively.
In the case of `CCN1C(=O)N(CC)C2C1NN=c1s/c(=C3\C(=O)N(C)c4ccccc43)c(=O)n12` (stereo not given), the growth is 60.3% in the experiment on SK-MEL-2 melanoma; 57.8% in the experiment with EKVX NSCLC; 36.9% in the experiment with SN12C renal; 43.6% with UO-31 renal; 69.8% in the experiment on TK-10 renal; 40.9% with ACHN renal. Further, the growth is 42.2% with CAKI-1 renal; -26.9% (active) in the experiment with A498 renal; 30.8% with CCRF-CEM leukemia; 45.1% in the experiment on MOLT-4 leukemia; 19.3% with SR leukemia; 62.1% with RPMI-8226 leukemia. Also, the growth in the experiment with OVCAR-8 ovarian was 37.6%; in the experiment on OVCAR-5 ovarian, 48.9%; with OVCAR-4 ovarian it was 52%; in the experiment with SK-OV-3 ovarian, 72.5%; in the experiment with IGROV1 ovarian, 37.4%; in the experiment with OVCAR-3 ovarian, -14.1% (active). Also, the growth was 14.2% in the experiment on HS 578T breast and 9.37% (active) with NCI/ADR-RES ovarian.
